Experimental data as given in PubChem BioAssay (NCATS).
Where “and” joins values, the source holds several entries; their conditions need not be identical. Equal entries are not always repeated. Inconclusive results are not listed. Calls of active or inactive are those of the source. Unless noted, calls follow the shape of the full dose curve.

Assays:
[1] = target: Glucocorticoid receptor (Homo sapiens) (UniProt P04150); assay: qHTS assay for small molecule agonists of glucocorticoid receptor signaling (AID 588532; active = well fitted curve in the direction sought with a large enough effect in the signal ratio, with a control signal flat; the % refers to the signal ratio;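 also: 100% = dexamethasone at 0.1 µM and 0% = DMSO only wells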); conditions: HeLa MMTV-bla, beta-lactamase ratio, agonist, 18 h; stronger effect = higher value; percent of dexamethasone control, DMSO zero
Procedure, shortened: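 Quantitative HTS using CellSensor MMTV-bla HeLa cells in charcoal/dextran-treated serum; compounds tested up to 92 uM. After 18 h at 37 C, CCF4 dye reported reporter induction.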

[2] = target: Glucocorticoid receptor (Homo sapiens) (UniProt P04150); assay: qHTS assay for small molecule antagonists of glucocorticoid receptor signaling (AID 588533; active = well fitted inhibition curve with a large enough effect in the signal ratio, with a control signal flat, not every such curve was filed as active; the % refers to the signal ratio;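 also: cells stimulated with 2 nM dexamethasone as agonist; % is scaled to controls: 0 for no effect and ±100 for the full control effect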); conditions: HeLa MMTV-bla, GRE beta-lactamase ratio, antagonist mode, 18 h; series mostly up to 76.8 µM
Procedure, shortened: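 Antagonist-mode qHTS: compound titrations added to GRE-bla HeLa cells, then dexamethasone 2 nM final; 18 h, 37 C. CCF4 FRET fluorescence normalized to dexamethasone and DMSO; IC50 from Hill fit.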

[3] = qHTS assay for small molecule antagonists of peroxisome proliferator-activated receptor delta signaling (AID 588535; active = well fitted inhibition curve with a large enough effect in the signal ratio, with a control signal flat, not every such curve was filed as active; the % refers to the signal ratio;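 as to max response: cells co-treated with a PPAR-delta agonist as stimulator during compound exposure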); conditions: HEK293T PPARd-UAS-bla, beta-lactamase FRET ratio, 18 h; 460 nm channel
Procedure, shortened: (§1)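 HEK293T PPAR-delta-UAS-bla cells, 4000/well, 2% charcoal/dextran FBS; 5 h 37 C; cpd titration; 18 h 37 C; CCF4 2 h RT; FI 460/530 nm; Hill fit → IC50, efficacy.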

[4] = target: Peroxisome proliferator-activated receptor delta (Homo sapiens) (UniProt Q03181); assay: as above; conditions: HEK293T PPARd-UAS-bla, beta-lactamase FRET ratio, 18 h; series mostly up to 76.7 µM
Procedure, shortened: as §1

[5] = target: Peroxisome proliferator-activated receptor gamma (Homo sapiens) (UniProt P37231); assay: qHTS assay for small molecule agonists of peroxisome proliferator-activated receptor gamma signaling (AID 588536; active = well fitted curve in the direction sought with a large enough effect in the signal ratio, with a control signal flat, not every such curve was filed as active; the % refers to the signal ratio;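 also: 0% = DMSO basal wells and 100% = rosiglitazone at 2 µM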); conditions: HEK293 PPARg-UAS-bla, beta-lactamase ratio, 16 h, percent of rosiglitazone response, DMSO as zero; series mostly up to 76.7 µM
Procedure, shortened: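 PPAR-gamma-UAS-bla HEK293 cells in medium with 1% charcoal/dextran-treated FBS were exposed to compounds for 16 h at 37 C. Beta-lactamase activity was read with CCF4 substrate (405 nm excitation, 460/530 nm emission).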

[6] = target: Peroxisome proliferator-activated receptor gamma (Homo sapiens) (UniProt P37231); assay: qHTS assay for small molecule antagonists of peroxisome proliferator-activated receptor gamma signaling (AID 588537; active = well fitted inhibition curve with a large enough effect in the signal ratio, with a control signal flat, not every such curve was filed as active; the % refers to the signal ratio;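 also: reporter cells co-stimulated with 50 nM rosiglitazone agonist during compound treatment; % of control where 0% means no effect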); conditions: HEK293 PPARg-UAS-bla, beta-lactamase ratio, antagonist mode; series mostly up to 76.8 µM
Procedure, shortened: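 Antagonist mode, beta-lactamase reporter in HEK293; charcoal/dextran FBS 1%; 3000 cells/well, 37 C 6-6.5 h; cpd titration + rosiglitazone 50 nM final, 16 h 37 C; CCF4, 2 h RT; 460/530 nm; Hill fit → IC50, efficacy.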

[7] = target: Vitamin D3 receptor (Homo sapiens) (UniProt P11473); assay: qHTS assay for small molecule antagonists of vitamin D receptor signaling (AID 588541); conditions: HEK293T VDR-UAS-bla, beta-lactamase ratio, antagonist mode; series mostly up to 76.7 µM;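 also: receptor activated by calcitriol during compound treatment; % is scaled to controls: 0 for no effect and ±100 for the full control effect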
Procedure, shortened: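 Antagonist-mode beta-lactamase reporter assay: HEK293T VDR-UAS-bla cells were exposed to titrated compound alongside 1-alpha,25-dihydroxyvitamin D3 at 3 nM final for 16 h. Values were normalized to the 50 nM agonist control and DMSO basal, with IC50 and efficacy from Hill equation fits.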

[8] = target: Vitamin D3 receptor (Homo sapiens) (UniProt P11473); assay: qHTS assay for small molecule agonists of vitamin D receptor signaling (AID 588543); conditions: HEK293T VDR-UAS-bla, beta-lactamase ratio, 16 h; series mostly up to 76.8 µM;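 also: 0% = DMSO basal and 100% = reference agonist control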
Procedure, shortened: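 β-lactamase reporter, VDR-UAS-bla HEK293T, agonist mode. Cells plated 5 h at 37 °C, compound titration 16 h at 37 °C, CCF4 dye 2 h RT, ratio 460/530 nm. Hill fit → EC50, efficacy vs 50 nM 1α,25-(OH)2D3.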

[9] = target: Bile acid receptor (Homo sapiens) (UniProt Q96RI1); assay: qHTS assay for small molecule antagonists of farnesoid X receptor signaling (AID 588526); conditions: HEK293T FXR-UAS-bla, beta-lactamase ratio, antagonist mode; series mostly up to 76.7 µM; also: % is scaled to controls: 0 for no effect and ±100 for the full control effect
Procedure, shortened: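 Beta-lactamase reporter antagonist mode: HEK293T FXR-UAS-bla cells, titrated compound, CDCA stimulation, 16 h 37 C, CCF4 dye 2 h RT. Data normalized to CDCA 50 uM and DMSO; Hill-fit IC50.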

[10] = target: Androgen receptor (Homo sapiens) (UniProt P10275); assay: qHTS assay for small molecule antagonists of androgen receptor signaling (AID 588516; active = well fitted curve in the direction sought with a large enough effect in the signal ratio, with a control signal flat, not every such curve was filed as active; the % refers to the signal ratio; also: % is scaled to controls: 0 for no effect and ±100 for the full control effect); conditions: AR-UAS-bla HEK293, beta-lactamase ratio, antagonist mode, 16 h; series mostly up to 76.8 µM
Procedure, shortened: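 HEK293 AR-UAS-bla cells, 10% dialyzed FBS medium; cpd titration + R1881 10 nM final, 16 h 37 C; CCF4 2 h RT; FRET ratio; IC50/efficacy via Hill fit.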

Bile acid receptor (Homo sapiens), sequence (Q96RI1 whole entry, looked up): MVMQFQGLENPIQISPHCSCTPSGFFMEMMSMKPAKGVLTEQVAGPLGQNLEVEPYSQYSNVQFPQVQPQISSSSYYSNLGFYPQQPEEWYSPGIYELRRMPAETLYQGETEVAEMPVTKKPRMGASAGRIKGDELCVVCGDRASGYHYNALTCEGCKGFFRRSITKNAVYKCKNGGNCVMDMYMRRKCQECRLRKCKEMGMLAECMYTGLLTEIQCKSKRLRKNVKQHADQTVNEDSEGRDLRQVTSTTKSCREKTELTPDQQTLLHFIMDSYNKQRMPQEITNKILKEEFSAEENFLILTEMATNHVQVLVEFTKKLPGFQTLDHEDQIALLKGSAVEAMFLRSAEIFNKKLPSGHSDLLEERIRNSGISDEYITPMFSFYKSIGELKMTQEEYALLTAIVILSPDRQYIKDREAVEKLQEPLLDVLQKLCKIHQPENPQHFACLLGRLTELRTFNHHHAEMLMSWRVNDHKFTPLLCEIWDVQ
Vitamin D3 receptor (Homo sapiens), sequence (P11473 whole entry, looked up): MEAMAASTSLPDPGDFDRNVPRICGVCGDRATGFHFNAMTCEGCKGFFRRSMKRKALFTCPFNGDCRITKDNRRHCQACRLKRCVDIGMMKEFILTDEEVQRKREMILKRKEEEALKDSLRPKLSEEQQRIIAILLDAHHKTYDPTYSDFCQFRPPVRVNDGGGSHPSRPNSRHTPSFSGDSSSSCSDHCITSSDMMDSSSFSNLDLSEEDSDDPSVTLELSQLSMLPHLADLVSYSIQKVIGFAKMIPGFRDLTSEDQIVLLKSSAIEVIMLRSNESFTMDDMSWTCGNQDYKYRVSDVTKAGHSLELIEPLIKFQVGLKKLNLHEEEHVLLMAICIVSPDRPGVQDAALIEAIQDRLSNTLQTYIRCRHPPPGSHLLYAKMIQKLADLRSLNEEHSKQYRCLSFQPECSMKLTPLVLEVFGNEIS
Glucocorticoid receptor (Homo sapiens), sequence (P04150 whole entry, looked up): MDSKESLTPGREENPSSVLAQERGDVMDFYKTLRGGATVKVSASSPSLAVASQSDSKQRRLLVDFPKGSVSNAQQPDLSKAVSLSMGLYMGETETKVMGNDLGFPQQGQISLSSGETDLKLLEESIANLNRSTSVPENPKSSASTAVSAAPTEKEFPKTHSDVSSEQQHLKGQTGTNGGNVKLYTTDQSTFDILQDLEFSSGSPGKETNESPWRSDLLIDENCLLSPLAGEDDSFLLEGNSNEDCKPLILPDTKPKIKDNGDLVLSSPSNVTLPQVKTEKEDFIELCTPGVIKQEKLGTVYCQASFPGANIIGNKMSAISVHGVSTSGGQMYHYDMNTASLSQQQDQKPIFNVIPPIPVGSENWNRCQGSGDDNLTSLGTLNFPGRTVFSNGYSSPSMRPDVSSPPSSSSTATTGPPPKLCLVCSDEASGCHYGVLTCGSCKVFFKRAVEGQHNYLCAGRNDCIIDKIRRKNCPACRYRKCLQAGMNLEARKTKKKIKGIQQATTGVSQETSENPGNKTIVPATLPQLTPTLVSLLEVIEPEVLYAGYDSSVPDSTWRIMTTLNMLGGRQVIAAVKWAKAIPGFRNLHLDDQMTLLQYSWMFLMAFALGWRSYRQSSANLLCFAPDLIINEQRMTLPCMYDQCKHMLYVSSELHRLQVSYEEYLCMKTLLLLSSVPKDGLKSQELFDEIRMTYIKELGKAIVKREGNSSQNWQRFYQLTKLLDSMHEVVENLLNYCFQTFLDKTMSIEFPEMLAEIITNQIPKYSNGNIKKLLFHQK
Androgen receptor (Homo sapiens), sequence (P10275 whole entry, looked up): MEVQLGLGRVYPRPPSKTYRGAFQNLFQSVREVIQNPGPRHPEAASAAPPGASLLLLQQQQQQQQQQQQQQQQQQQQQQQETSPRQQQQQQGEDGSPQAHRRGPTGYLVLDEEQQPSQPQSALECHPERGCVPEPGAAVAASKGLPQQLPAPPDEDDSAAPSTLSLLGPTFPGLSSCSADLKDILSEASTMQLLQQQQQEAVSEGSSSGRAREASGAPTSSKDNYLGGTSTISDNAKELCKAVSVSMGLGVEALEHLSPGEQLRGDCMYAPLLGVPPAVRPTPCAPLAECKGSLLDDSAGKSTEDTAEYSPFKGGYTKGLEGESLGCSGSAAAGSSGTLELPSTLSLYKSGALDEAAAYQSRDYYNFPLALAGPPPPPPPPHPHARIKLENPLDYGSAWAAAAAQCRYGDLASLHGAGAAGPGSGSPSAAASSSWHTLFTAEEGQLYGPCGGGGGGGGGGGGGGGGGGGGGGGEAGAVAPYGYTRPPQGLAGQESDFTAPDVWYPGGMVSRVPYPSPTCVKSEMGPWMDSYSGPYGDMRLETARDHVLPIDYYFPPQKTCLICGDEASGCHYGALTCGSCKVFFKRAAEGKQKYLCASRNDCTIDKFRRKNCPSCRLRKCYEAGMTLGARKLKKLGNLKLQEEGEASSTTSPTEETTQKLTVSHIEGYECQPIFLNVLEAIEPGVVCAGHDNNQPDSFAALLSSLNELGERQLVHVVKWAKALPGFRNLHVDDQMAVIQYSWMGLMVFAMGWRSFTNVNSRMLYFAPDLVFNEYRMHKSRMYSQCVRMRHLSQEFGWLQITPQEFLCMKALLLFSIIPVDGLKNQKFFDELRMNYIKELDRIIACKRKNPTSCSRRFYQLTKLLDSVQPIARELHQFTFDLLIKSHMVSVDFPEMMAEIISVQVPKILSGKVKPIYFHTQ
Peroxisome proliferator-activated receptor gamma (Homo sapiens), sequence (P37231 whole entry, looked up): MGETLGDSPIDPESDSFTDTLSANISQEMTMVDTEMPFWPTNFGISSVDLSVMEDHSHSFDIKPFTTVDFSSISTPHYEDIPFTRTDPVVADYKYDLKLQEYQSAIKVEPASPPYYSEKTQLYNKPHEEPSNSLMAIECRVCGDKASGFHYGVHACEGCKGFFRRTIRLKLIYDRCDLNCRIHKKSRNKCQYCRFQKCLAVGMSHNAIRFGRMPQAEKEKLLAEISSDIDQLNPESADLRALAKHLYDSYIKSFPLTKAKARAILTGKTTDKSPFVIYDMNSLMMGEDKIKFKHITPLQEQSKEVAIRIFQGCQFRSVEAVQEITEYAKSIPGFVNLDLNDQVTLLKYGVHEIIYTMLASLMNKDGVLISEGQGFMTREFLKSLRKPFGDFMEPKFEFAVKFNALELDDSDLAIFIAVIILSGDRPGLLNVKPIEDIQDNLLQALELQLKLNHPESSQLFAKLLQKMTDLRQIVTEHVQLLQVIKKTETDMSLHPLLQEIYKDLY
Peroxisome proliferator-activated receptor delta (Homo sapiens), sequence (Q03181 whole entry, looked up): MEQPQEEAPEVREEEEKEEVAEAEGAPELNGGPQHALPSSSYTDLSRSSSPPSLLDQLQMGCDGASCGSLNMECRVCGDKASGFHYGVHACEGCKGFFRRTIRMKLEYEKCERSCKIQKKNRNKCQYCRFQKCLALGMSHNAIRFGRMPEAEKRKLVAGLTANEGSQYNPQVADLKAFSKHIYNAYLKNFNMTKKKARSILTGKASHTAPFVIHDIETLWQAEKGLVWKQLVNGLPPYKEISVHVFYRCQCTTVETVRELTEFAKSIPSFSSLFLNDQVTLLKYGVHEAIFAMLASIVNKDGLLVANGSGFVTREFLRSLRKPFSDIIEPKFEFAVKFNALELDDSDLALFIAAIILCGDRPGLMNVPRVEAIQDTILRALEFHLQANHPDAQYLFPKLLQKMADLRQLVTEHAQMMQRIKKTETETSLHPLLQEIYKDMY

Row | Compound | activation [1] | outcome [2] | max response [3] | outcome [4] | outcome [5] | outcome [6] | outcome [7] | outcome [8] | outcome [9] | outcome [10]
1 | Oc1cccc(O)c1 | 1.81% (inactive) | inactive | 15.8% | inactive | inactive | inactive | inactive | inactive | – | –
2 | CCCCC(CC)COC(=O)c1ccccc1O (stereo not drawn) | -10.3% (inactive) | inactive | -34.6% | inactive | inactive | inactive | inactive | inactive | – | –
3 | O=S(=O)(O)NC1CCCCC1 | – | – | – | – | – | inactive | inactive | inactive | – | –
4 | Cc1cccc(Nc2cc(Cl)nc(SCC(=O)O)n2)c1C | -9.26% (inactive) | – | – | – | inactive | inactive | inactive | – | – | –
5 | O=C1O[C@H]([C@@H](O)CO)C(O)=C1O | 1.61% (inactive) and 16.4% (inactive) | inactive | -14.8% | inactive | inactive | inactive | – | – | – | –
6 | Nc1ccc(S(=O)(=O)Nc2nccs2)cc1 | -6.26% (inactive) | inactive | – | – | inactive | – | inactive | inactive | – | –
7 | [Cl][In]([Cl])[Cl] | – | – | 29.3% | inactive | – | – | inactive | inactive | – | –
8 | NC(=O)c1ncn([C@@H]2O[C@H](CO)[C@@H](O)[C@H]2O)n1 | 1.78% (inactive) | inactive | – | – | – | – | inactive | inactive | – | –
9 | CN(C)CCCN1c2ccccc2Sc2ccc(Cl)cc21 | 7.77% (inactive) | – | -54.6% | inactive | inactive | – | inactive | inactive | inactive | –
10 | NCCNCCNCCN | 21.8% (inactive) | inactive | 26% | inactive | – | – | inactive | inactive | inactive | –
11 | CCCCOC(=O)c1ccc(O)cc1 | -4.25% (inactive) and 1.71% (inactive) | inactive | -14.2% | inactive | – | – | inactive | inactive | inactive | –
12 | CN(C)CCC=C1c2ccccc2CCc2ccccc21 | – | – | 10% | inactive | – | – | inactive | inactive | – | –
13 | O=C1NS(=O)(=O)c2ccccc21 | – | – | 2.93% | inactive | inactive | – | – | – | – | –
14 | CC1(C)[C@@H]2CC[C@@]1(C)C(=O)C2 | 6.36% (inactive) | inactive | 5.89% | inactive | – | – | inactive | inactive | – | –
15 | NCCNCCNCCNCCN | -3.86% (inactive) and -5.35% (inactive) | inactive | – | – | – | inactive | inactive | inactive | – | inactive
16 | CCOC(=O)c1ccc(O)cc1 | – | inactive | -12.7% | inactive | – | – | – | inactive | inactive | –
17 | COc1ccc(Cl)cc1C(=O)NCCc1ccc(S(=O)(=O)NC(=O)NC2CCCCC2)cc1 | – | – | – | – | inactive | – | – | – | inactive | –

Row | Compound | activation [1] | outcome [2] | max response [3] | outcome [4] | outcome [5] | outcome [6] | outcome [7] | outcome [8] | outcome [9] | outcome [10]
18 | O=C1c2c(O)cccc2Cc2cccc(O)c21 | -1.63% (inactive) | inactive | -22% | inactive | inactive | – | – | – | inactive | –
19 | COc1ccccc1O | 0.59% (inactive) and 4.92% (inactive) and -0.396% (inactive) | inactive | -6.63% and -4.79% | inactive | inactive | inactive | inactive | inactive | inactive | –
20 | COC(=O)C1=C(C)NC(C)=C(C(=O)OC)C1c1ccccc1[N+](=O)[O-] | -7.74% (inactive) | – | – | – | – | – | – | inactive | – | –
21 | C[C@]12CC[C@@H]3c4ccc(O)cc4CC[C@H]3[C@@H]1CCC2=O | – | – | – | – | – | – | – | – | inactive | –
22 | CN(C)CCOC(C)(c1ccccc1)c1ccccn1 (stereo not drawn) | – | – | -48.6% | inactive | inactive | inactive | inactive | inactive | inactive | –
23 | CCCCCCCCCCCCOS(=O)(=O)O | – | inactive | – | – | inactive | inactive | inactive | inactive | – | –
24 | C[C@]12C[C@H](O)[C@H]3[C@@H](CCC4=CC(=O)CC[C@@]43C)[C@@H]1CC[C@@H]2C(=O)CO | – | – | 57.2% | inactive | inactive | inactive | – | – | inactive | –
25 | CC12CCC(CC1)C(C)(C)O2 | -0.499% (inactive) | inactive | -10.6% | inactive | inactive | inactive | inactive | inactive | inactive | –
26 | Cc1cc(CC(=O)O)n(C)c1C(=O)c1ccc(Cl)cc1 | -2.23% (inactive) | inactive | – | – | – | – | inactive | inactive | inactive | –
27 | CC(O)CN(CCN(CC(C)O)CC(C)O)CC(C)O (stereo not drawn) | -7.72% (inactive) | inactive | 30% | inactive | inactive | inactive | inactive | inactive | inactive | –
28 | Cc1cc2nc3c(=O)[nH]c(=O)nc-3n(C[C@H](O)[C@H](O)[C@H](O)CO)c2cc1C | -14% (inactive) | – | – | – | – | – | – | – | – | –
29 | NC(=O)N/N=C/c1ccc([N+](=O)[O-])o1 | -5.85% (inactive) and -2.6% (inactive) | inactive | 4.74% | inactive | inactive | – | inactive | inactive | – | –
30 | CNC(=O)Oc1ccc2c(c1)[C@]1(C)CCN(C)[C@@H]1N2C | -3.85% (inactive) | inactive | – | – | inactive | inactive | inactive | inactive | inactive | –
31 | Cc1c(O)cccc1C(=O)N[C@@H](CSc1ccccc1)[C@H](O)CN1C[C@H]2CCCC[C@H]2C[C@H]1C(=O)NC(C)(C)C | – | – | – | – | – | – | – | inactive | – | –
32 | CC(O)COc1ccccc1 (stereo not drawn) | -13.7% (inactive) | inactive | 6.24% | inactive | inactive | inactive | inactive | inactive | inactive | inactive
33 | CCCc1c(OCCCCc2nn[nH]n2)ccc(C(C)=O)c1O | -8.74% (inactive) | inactive | – | – | – | – | – | – | inactive | –
34 | CC1=C(/C=C/C(C)=C/C=C/C(C)=C/C(=O)O)C(C)(C)CCC1 | 3.3% (inactive) and -6.04% (inactive) | inactive | 53.7% and 67% | inactive | – | inactive | inactive | inactive | – | –
